# Measured values as given in the supplement of paper PMC10849652.
# Targets with a hit are over-represented here; the source holds about 7,900 in all. About 0.6% of all pairs of compound and target were hits. Values without a mark were called inactive.
# What was measured:
# Test in all cases: log2 fold change, soluble protein after heating vs DMSO (PISA); higher = thermal stabilisation; K562 cells, 10 uM, 30 min; active = over 0.2 and 3.5 SD of the protein, either way, in both replicates (recomputed)
# erlotinib = compound: C#Cc1cccc(Nc2ncnc3cc(OCCOC)c(OCCOC)cc23)c1 [erlotinib]
# Method in brief: (§1)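 K562 cells at 2×10^6 cells/mL were given 10 μM compound for 30 min. Aliquots then went through 3 min of heating across 48°C-58°C, were pooled, and were extracted in PBS with 0.5% NP-40 at 4°C, and the supernatant after 21,000xg for 90 min was quantified by TMTpro 16plex LC-MS/MS with channel sums equalised. Thermal stability relative to control samples, from duplicates, is given as log2 fold change.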
# [1] = compound: C/C(=N\NC(=O)C1=CC(=CC=C1)S(=O)(=O)N2CCOCC2)/C3=C(C=CC(=C3)Cl)O
# Method in brief: as §1
# [2] = compound: C1=CC(=C(C=C1Cl)C2=NC3=NC=CN=C3C(=N2)NC4=CC=NC=C4)F
# Method in brief: as §1
# [3] = compound: C1=CC(=CC=C1C2=NC3=C(N2)C=C(C=C3)C(=O)N)OC4=CC=C(C=C4)Cl
# Method in brief: as §1
# [4] = compound: C1=CC2=C(C=CC(=C2)/C=C\3/C(=O)NC(=NCC4=CC=CS4)S3)N=C1
# Method in brief: as §1
# [5] = compound: C1=CC2=NC=CN=C2C=C1/C=C/3\C(=O)NC(=O)S3
# Method in brief: as §1
# [6] = compound: C1=CC=C2C(=C1)C3=NNC4=CC=CC(=C43)C2=O
# Method in brief: as §1
# [7] = compound: C1CCN(C1)C(=O)NC2=CC=CC(=C2)NC3=NC=C(C(=N3)NCCC4=CN=CN4)Br
# Method in brief: as §1
# [8] = compound: C1CN(CCC1(CC2=CC=C(C=C2)Cl)N)C3=NC=NC4=C3C=CN4
# Method in brief: as §1
# IRAK-1-4 Inhibitor I = compound: C1COCCN1CCN2C3=CC=CC=C3N=C2NC(=O)C4=CC(=CC=C4)[N+](=O)[O-] [IRAK-1-4 Inhibitor I]
# Method in brief: as §1
# ibrutinib = compound: C=CC(=O)N1CCC[C@@H](n2nc(-c3ccc(Oc4ccccc4)cc3)c3c(N)ncnc32)C1 [ibrutinib]
# Method in brief: as §1
# [9] = compound: CC(=O)c1cnc2ccc(-c3cc(Cl)c(O)c(Cl)c3)nc2c1N[C@H]1CC[C@H](CN(C)C)CC1
# Method in brief: as §1
# [10] = compound: CC(C)(O)CC(=O)NCCn1ccc2ncnc(Nc3ccc(Oc4cccc(C(F)(F)F)c4)c(Cl)c3)c21
# Method in brief: as §1
# [11] = compound: CC(C)C1=C2N=C(C=C(N2N=C1)NCC3=CC=CC=C3)NCCCCCCN
# Method in brief: as §1
# pinometostat = compound: CC(C)N(C[C@H]1O[C@@H](n2cnc3c(N)ncnc32)[C@H](O)[C@@H]1O)[C@H]1C[C@@H](CCc2nc3cc(C(C)(C)C)ccc3[nH]2)C1 [pinometostat]
# Method in brief: as §1
# [12] = compound: CC1=C(C(CC(=O)N1)C2=CC=C(C=C2)C(F)(F)F)C(=O)NC3=C(C=C4C(=C3)C=NN4)F
# Method in brief: as §1
# [13] = compound: CC1=C(C2=C(C=C1)C(=O)C3=CC=CC=C3N2CCCN)C
# Method in brief: as §1
# [14] = compound: C1=CC=C(C=C1)C2=NC(=C(N2)C3=CC=NC=C3)C4=CC(=C(C=C4)Cl)O
# Method in brief: as §1
# ralimetinib = compound: CC(C)(C)Cn1c(N)nc2ccc(-c3[nH]c(C(C)(C)C)nc3-c3ccc(F)cc3)nc21 [ralimetinib]
# Method in brief: as §1
# [15] = compound: CC(C)C[C@@H](C=O)NC(=O)[C@H](CC(C)C)NC(=O)[C@H](CC(C)C)NC(=O)OCc1ccccc1
# Method in brief: as §1
# Chain of UniProt Q29RF7 (Q29RF7 whole entry, looked up): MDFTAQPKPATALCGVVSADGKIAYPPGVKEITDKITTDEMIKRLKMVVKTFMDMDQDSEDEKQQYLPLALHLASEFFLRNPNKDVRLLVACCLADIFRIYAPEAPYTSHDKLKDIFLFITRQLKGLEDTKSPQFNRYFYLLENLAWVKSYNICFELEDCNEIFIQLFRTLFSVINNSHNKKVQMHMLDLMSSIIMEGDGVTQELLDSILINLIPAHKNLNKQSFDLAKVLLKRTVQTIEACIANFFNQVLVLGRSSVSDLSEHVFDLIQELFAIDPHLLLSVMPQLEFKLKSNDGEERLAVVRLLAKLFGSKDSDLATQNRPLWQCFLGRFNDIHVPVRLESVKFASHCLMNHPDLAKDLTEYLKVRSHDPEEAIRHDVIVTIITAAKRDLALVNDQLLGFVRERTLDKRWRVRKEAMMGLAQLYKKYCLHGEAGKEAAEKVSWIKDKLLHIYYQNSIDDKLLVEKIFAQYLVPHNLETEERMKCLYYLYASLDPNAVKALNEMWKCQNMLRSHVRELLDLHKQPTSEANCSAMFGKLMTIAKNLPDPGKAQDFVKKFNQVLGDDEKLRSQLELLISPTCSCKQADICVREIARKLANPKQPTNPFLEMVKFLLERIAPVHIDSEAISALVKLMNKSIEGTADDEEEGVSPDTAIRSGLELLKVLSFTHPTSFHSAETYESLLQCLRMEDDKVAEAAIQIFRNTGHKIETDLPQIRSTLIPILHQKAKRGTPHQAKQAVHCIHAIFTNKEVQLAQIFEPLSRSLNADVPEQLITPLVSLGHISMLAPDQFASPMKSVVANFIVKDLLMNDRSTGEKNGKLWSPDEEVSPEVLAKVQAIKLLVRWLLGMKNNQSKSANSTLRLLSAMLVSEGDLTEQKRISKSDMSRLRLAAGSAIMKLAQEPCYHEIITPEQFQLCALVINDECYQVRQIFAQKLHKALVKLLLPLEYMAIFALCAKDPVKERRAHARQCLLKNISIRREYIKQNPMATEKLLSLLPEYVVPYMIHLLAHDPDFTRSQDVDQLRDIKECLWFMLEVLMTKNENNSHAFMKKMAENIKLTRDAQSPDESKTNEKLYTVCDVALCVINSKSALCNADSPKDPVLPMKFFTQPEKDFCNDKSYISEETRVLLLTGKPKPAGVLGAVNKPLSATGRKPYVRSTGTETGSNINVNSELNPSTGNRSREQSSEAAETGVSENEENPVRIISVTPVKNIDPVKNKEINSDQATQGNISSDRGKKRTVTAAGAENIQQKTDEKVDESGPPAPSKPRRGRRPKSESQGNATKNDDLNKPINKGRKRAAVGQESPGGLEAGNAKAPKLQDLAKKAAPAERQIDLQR
# Chain of UniProt Q14442 (Q14442 whole entry, looked up): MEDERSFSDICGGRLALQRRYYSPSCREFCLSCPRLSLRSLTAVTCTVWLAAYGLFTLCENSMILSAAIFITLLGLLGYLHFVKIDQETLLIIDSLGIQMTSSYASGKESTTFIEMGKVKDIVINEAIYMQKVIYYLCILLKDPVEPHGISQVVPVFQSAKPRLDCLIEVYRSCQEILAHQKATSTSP
# Chain of UniProt P11498 (P11498 whole entry, looked up): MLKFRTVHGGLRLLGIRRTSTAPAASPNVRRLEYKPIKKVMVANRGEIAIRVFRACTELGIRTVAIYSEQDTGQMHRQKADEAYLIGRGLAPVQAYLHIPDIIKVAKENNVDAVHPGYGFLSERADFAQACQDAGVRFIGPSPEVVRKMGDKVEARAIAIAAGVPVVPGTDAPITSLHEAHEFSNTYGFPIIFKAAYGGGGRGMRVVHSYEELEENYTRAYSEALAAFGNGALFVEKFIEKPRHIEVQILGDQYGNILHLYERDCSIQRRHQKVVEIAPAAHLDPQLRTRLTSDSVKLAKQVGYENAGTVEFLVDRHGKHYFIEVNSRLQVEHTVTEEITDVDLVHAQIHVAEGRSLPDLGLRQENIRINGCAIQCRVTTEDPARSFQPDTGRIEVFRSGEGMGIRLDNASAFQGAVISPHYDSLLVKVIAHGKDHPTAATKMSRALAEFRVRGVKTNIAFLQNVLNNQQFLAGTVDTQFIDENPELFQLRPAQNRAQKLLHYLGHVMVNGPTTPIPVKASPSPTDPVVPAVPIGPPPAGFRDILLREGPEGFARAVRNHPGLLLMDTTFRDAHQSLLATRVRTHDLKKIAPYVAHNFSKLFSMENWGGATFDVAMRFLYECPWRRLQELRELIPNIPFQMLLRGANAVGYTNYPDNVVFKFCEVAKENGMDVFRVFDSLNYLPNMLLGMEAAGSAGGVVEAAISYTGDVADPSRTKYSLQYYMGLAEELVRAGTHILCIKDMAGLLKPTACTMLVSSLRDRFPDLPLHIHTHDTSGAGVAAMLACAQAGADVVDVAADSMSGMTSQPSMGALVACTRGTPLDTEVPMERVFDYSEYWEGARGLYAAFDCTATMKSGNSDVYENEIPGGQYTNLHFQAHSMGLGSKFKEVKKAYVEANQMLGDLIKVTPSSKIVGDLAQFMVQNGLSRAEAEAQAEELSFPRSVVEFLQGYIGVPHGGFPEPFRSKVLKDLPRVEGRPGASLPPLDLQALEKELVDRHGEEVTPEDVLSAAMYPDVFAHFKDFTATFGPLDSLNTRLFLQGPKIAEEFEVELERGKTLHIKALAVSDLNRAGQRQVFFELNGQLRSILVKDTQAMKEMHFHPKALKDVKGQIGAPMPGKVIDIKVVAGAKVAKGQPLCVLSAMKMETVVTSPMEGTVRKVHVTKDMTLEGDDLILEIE
# Chain of UniProt Q6P4A8 (Q6P4A8 whole entry, looked up): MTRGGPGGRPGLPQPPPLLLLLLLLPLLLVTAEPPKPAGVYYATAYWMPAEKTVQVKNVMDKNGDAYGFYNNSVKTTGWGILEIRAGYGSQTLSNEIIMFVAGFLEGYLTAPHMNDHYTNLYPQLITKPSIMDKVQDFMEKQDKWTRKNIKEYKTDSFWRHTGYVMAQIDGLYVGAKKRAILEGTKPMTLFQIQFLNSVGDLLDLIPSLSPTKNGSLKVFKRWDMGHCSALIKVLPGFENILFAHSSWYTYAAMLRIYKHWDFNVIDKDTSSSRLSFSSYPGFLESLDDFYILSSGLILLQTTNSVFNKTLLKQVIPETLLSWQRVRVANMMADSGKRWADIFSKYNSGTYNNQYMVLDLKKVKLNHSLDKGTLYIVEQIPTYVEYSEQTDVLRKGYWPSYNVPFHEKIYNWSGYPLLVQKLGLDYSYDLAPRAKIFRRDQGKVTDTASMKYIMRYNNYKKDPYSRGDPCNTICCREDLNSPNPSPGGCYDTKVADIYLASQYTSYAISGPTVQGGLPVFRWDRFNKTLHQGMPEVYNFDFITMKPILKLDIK
# Chain of UniProt Q9P2B2 (Q9P2B2 whole entry, looked up): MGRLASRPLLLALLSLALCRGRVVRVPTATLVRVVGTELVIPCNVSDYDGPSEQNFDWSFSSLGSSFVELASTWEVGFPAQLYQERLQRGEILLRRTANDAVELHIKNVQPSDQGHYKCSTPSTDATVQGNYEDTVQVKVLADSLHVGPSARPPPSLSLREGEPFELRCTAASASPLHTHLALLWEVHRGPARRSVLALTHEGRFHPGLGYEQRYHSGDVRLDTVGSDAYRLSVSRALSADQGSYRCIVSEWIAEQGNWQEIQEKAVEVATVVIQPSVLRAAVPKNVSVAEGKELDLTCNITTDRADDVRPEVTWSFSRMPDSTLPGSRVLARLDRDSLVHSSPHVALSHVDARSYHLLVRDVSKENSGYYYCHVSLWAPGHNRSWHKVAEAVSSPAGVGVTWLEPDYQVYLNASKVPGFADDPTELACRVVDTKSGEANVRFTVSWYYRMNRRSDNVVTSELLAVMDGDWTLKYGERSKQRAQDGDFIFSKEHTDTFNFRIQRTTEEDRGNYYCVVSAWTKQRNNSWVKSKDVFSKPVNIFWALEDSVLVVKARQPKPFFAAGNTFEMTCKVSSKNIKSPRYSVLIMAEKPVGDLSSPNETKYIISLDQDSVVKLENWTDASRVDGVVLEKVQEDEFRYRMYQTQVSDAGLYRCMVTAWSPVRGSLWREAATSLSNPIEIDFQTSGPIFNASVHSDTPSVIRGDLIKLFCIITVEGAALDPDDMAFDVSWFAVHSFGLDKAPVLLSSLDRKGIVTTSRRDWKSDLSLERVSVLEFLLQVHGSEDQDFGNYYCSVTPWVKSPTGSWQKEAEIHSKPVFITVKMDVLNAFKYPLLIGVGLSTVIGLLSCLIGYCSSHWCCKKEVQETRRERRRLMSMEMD
# Chain of UniProt Q9Y244 (Q9Y244 whole entry, looked up): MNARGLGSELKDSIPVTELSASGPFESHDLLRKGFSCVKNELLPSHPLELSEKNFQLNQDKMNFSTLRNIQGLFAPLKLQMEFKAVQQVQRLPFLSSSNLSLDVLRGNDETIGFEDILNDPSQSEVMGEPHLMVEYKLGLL
# Chain of UniProt P35227 (P35227 whole entry, looked up): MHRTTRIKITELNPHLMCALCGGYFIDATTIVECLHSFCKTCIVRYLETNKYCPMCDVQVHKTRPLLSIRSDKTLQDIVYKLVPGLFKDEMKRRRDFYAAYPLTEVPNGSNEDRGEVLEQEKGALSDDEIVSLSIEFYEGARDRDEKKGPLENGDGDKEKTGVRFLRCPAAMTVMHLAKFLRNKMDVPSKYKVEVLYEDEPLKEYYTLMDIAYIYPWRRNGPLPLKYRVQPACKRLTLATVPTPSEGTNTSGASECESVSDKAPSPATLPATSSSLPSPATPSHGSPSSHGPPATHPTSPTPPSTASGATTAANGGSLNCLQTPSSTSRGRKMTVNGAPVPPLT
# Chain of UniProt P53801 (P53801 whole entry, looked up): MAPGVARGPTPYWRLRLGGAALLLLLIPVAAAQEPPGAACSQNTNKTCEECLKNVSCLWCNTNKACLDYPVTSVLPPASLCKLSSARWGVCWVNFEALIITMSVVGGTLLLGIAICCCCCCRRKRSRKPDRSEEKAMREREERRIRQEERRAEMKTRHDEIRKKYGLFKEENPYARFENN
Target,log2 fold change (erlotinib),log2 fold change [1],log2 fold change [2],log2 fold change [3],log2 fold change [4],log2 fold change [5],log2 fold change [6],log2 fold change [7],log2 fold change [8],log2 fold change (IRAK-1-4 Inhibitor I),log2 fold change (ibrutinib),log2 fold change [9],log2 fold change [10],log2 fold change [11],log2 fold change (pinometostat),log2 fold change [12],log2 fold change [13],log2 fold change [14],log2 fold change (ralimetinib),log2 fold change [15]
PRKCE (UniProt Q02156),-0.076,0.107,0.111,0.057,0.06,0.057,0.004,-0.019,-0.095,-0.02,-0.013,-0.468 (active),-0.026,-0.153,-0.051,-0.059,-0.009,,,
PATL1 (UniProt Q86TB9),0.044,0.13,-0.021,0.048,0.01,-0.233,0.029,-0.071,-0.052,-0.026,-0.173,-0.312,-0.024,-0.298,0.143,,0.038,-0.075,0.079,0.033
PEX13 (UniProt Q92968),0.026,0.03,0.026,0.009,0.048,0.073,0.005,0.038,0.036,0.053,-0.067,-0.011,-0.193,-0.201,-0.032,0.003,0.024,-0.01,0.062,0.036
PIGH (UniProt Q14442),-0.036,0.068,0.049,0.027,0.042,-0.03,-0.054,-0.005,0.009,-0.207,0.022,-0.004,0.023,0.014,0.139,,0.096,-0.065,-0.017,-0.004
PTTG1IP (UniProt P53801),-0.011,-0.06,-0.039,-0.001,0.026,0.033,-0.082,0.037,0.01,-0.122,0.028,-0.004,-0.031,0.029,0.028,0.084,-0.119,,,
PSMD6 (UniProt Q15008),-0.024,-0.041,-0.042,0.017,-0.056,-0.007,0.053,0.002,0.016,-0.037,-0.036,0.081,0.05,0.038,0.047,0.028,0.012,0.09,0.087,-0.221 (active)
POMP (UniProt Q9Y244),0.003,-0.018,0.373 (active),0.015,-0.073,0.086,0.003,0.061,-0.034,0.029,-0.002,-0.002,-0.033,0.009,-0.023,0.076,-0.053,-0.018,-0.022,-0.002
PDS5A (UniProt Q29RF7),0.225,0.132,0.04,-0.227,0.05,-0.176,0.108,-0.25,-0.267,-0.168,-0.041,-0.063,-0.344,-0.61,0.045,0.221,-0.103,0.14,-0.012,0.272
PLBD1 (UniProt Q6P4A8),0.05,-0.008,0.024,0.037,0.09,0.024,-0.01,0.037,0.009,0.033,-0.002,0.025,0.036,-0.012,0.057,-0.019,0.02,0.036,-0.077,-0.015
PCGF2 (UniProt P35227),0.11,0.037,0.001,-0.013,0.177,-0.023,-0.002,-0.057,-0.061,-0.077,-0.101,-0.164,0,-0.095,-0.075,-0.119,0.107,0.053,-0.036,0.065
PCBP2 (UniProt F8VRH0),-0.011,0.07,0.016,-0.099,-0.26,-0.153,-0.04,-0.13,0.113,0.118,0.057,-0.092,-0.263,0.123,0.022,0.089,-0.113,,,
POLR2E (UniProt P19388),0.022,0.021,0.038,0.057,-0.054,0.007,-0.02,-0.01,0.011,-0.106,-0.012,0.218,-0.061,0.081,0.108,-0.055,-0.014,0.013,-0.041,0.065
PKM (UniProt P14618),0.008,-0.005,0.052,0.003,0.002,-0.003,-0.011,-0.006,0.029,0.012,,-0.011,-0.02,0.079,-0.033,0.021,0.036,-0.016,-0.018,-0.013
PIK3CD (UniProt O00329),-0.044,-0.224,0.095,0.181,0.114,0.241,-0.063,-0.077,-0.013,0.005,-0.137,0.237,-0.391,0.104,-0.024,,0.259,-0.052,0.032,0.116
PC (UniProt P11498),-0.037,0.101,0.117,0.056,0.047,-0.042,0.031,-0.022,0.012,-0.024,0.04,-0.151,-0.038,0.183,-0.016,-0.081,0.15,0.042,-0.02,-0.037
PTGFRN (UniProt Q9P2B2),0.019,-0.006,0.021,0,-0.034,0.01,-0.053,-0.027,0.11,0.009,0.06,-0.111,-0.026,0.222 (active),0.002,0.006,0.028,0.015,-0.029,0.07
